{"source": "PubChem BioAssay AID652010", "about": "(The Scripps Research Institute Molecular Screening Center, 2013)", "note": "Out of some 370,000 compounds screened, about 4,100 (1.1%) were called active. The entries come from a sample that favours actives as a whole. A number with no mark means an inactive call.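 How the source made its calls: active means inhibition above the mean over all tested compounds plus 3 SD (cut at about 3.6% in these data); inactive means the rest.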"}
{"assay": "DAX1 (NR0B1) inhibitors on StAR promoter, primary screen, cell-based, luminescence, SF-1 (NR5A1), full-length DAX-1 (AID 652010);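 further: 0% = DAX-1 cells with DMSO and 100% = cells lacking DAX-1 with DMSO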", "conditions": "HEK293T StAR-luciferase reporter, SF-1/DAX-1 repression relief; at 6.8 µM; stronger effect = higher value"}
{"smiles": "COc1ccc(C(C)(O)c2nc(-c3cc(F)cc(F)c3)cs2)cc1", "note": "(stereo not drawn)", "inhibition": "-0.31%"}
{"smiles": "CC1(C)OC(=O)C2=C(CC(CCc3ccccc3)OC2c2ccc(Cl)cc2)O1", "note": "(stereo not drawn)", "inhibition": "-1.2%"}
{"smiles": "C=CCN=C1NC(c2cccc(C(F)(F)F)c2)C(C(=O)OC)=C(C)N1C", "note": "(stereo not drawn)", "inhibition": "-0.18%"}
{"smiles": "Nc1nc2c(ncn2[C@@H]2O[C@H](CNS(=O)(=O)N3CCc4ccccc4C3)[C@@H](O)[C@H]2O)c(=O)[nH]1", "inhibition": "-0.84%"}
{"smiles": "COC(=O)C1=C(C)N(Cc2ccccc2C(F)(F)F)C(=NCc2ccc(OC)cc2)NC1c1cccc(C(F)(F)F)c1", "note": "(stereo not drawn)", "inhibition": "-2.23%"}
{"smiles": "Cc1ccnc(NC(=O)CCNS(=O)(=O)c2ccc(C)c(C)c2)c1", "inhibition": "16.4% (active)"}
{"smiles": "O=c1c2ccccc2nc2n1C(CSc1ccc(Cl)cc1)CN2", "note": "(stereo not drawn)", "inhibition": "0.41%"}
{"smiles": "CCOC(=O)c1c(NC(=S)SC)sc(C(=O)N2CCc3ccccc3C2)c1C", "inhibition": "0.68%"}
{"smiles": "COc1ccc(NC(=O)CN2C(=O)CSc3ccc(S(=O)(=O)N4CCC(C)CC4)cc32)cc1", "inhibition": "-0.14%"}
{"smiles": "COc1ccc(-c2onc(C)c2-c2ccc3c(c2)OCCO3)c(O)c1", "inhibition": "-0.75%"}
{"smiles": "CCOC(=O)[C@]12CCCC3=C1N(CCC3)C(=O)[C@@H](CC(=O)NCc1cccs1)C2", "inhibition": "0.02%"}
{"smiles": "Cc1c(C=O)n(C)n(-c2ccccc2)c1=O", "inhibition": "0.3%"}
{"smiles": "NC(=O)CSc1nnc(NC(=O)c2ccc3ccccc3c2)s1", "inhibition": "6.15% (active)"}
{"smiles": "COc1ccc(/C=C/c2c(-c3cccc(C)c3)oc3ccc(-c4ccc5c(c4)OCO5)cc23)cc1", "inhibition": "-0.02%"}
{"smiles": "O=C(CCc1ccccc1)Nc1ccc(NC(=O)C2CC2)nc1", "inhibition": "-0.05%"}
{"smiles": "COC(=O)C[C@@H]1CC[C@@H]2[C@@H](COc3ccc(NC(=O)Nc4ccc(F)c(F)c4)cc3C(=O)N2C)O1", "inhibition": "-1.81%"}
{"smiles": "O=C1CCC2(CCC(c3ccc(Cl)cc3)CC2)N1CCO", "note": "(stereo not drawn)", "inhibition": "-1.36%"}
{"smiles": "CCc1ccc(-c2nnn(Cc3nc4ccccc4s3)n2)cc1", "inhibition": "-0.22%"}
{"smiles": "COc1ccc(C2Nc3ccccc3C(=O)N2c2ccc(Cl)cc2)cc1Cn1cc([N+](=O)[O-])cn1", "note": "(stereo not drawn)", "inhibition": "3.84% (active)"}
{"smiles": "COc1ccc(Cn2cc(COC(=O)N(C)Cc3ccccc3)nn2)cc1", "inhibition": "-0.67%"}
{"smiles": "CN1CCN(CCNC(=O)Nc2ccccc2[N+](=O)[O-])CC1", "inhibition": "-0.08%"}
{"smiles": "CC(=O)c1nn(-c2ccc(C)cc2)cc1C(=O)c1cccc(Br)c1", "inhibition": "-0.24%"}
{"smiles": "Cc1ccc(-n2c(SCC(=O)Nc3cccc4ccccc34)nnc2-c2ccccn2)cc1", "inhibition": "-0.57%"}
{"smiles": "OC(c1ccccc1)c1nc(-c2cnc3ccccc3c2)cs1", "note": "(stereo not drawn)", "inhibition": "9.07% (active)"}
{"smiles": "Fc1ccc2cnc(-c3ccccc3)cc2c1", "inhibition": "9.42% (active)"}
{"smiles": "Cc1cc(=O)n(C)c(=O)n1CCCNc1ccccc1", "inhibition": "0.36%"}
{"smiles": "COC(=O)[C@H](C(C)C)N(CCc1cn(Cc2ccccc2)nn1)S(=O)(=O)c1ccc(F)cc1Br", "inhibition": "-1.05%"}
{"smiles": "CCOc1cc(C(=S)N2CCOCC2)ccc1OS(=O)(=O)c1ccc(Br)cc1", "inhibition": "0.06%"}
{"smiles": "CCCOc1ccc(C(=O)NCCc2ccccc2)cc1", "inhibition": "5.47% (active)"}
{"smiles": "Cc1sc2nc(SCC(=O)c3ccc(O)c(O)c3)n(Cc3ccco3)c(=O)c2c1C", "inhibition": "-0.17%"}
{"smiles": "COc1cc(OC)cc(-c2nc(=S)n3ccsc3n2)c1", "inhibition": "-0.3%"}
{"smiles": "COc1cccc(N(C)C(=O)[C@@H](C)[C@@H](O)c2ccc3ccccc3c2)c1", "inhibition": "-0.75%"}
{"smiles": "COC(=O)C1[C@H]2SC(C)(C)C(C(=O)OC)N2C(=O)N1Cc1nc2ccccc2s1", "note": "(stereo partly drawn)", "inhibition": "-0.17%"}
{"smiles": "Brc1ccc(C2CC(c3ccccc3)=Nc3ccccc3N2)cc1", "note": "(stereo not drawn)", "inhibition": "3.86% (active)"}
{"smiles": "COc1ccc(Nc2ccc3ccccc3c2)cc1", "inhibition": "3.94% (active)"}
{"smiles": "O=C(CCc1ccccc1F)N1CCN(c2ccccc2)CC1", "inhibition": "-0.1%"}
{"smiles": "O=C(COC(=O)/C=C/c1ccc2c(c1)OCO2)NC1CCS(=O)(=O)C1", "note": "(stereo not drawn)", "inhibition": "0.14%"}
{"smiles": "O=C1Nc2ccccc2C1=NN=Cc1ccco1", "inhibition": "-1.23%"}
{"smiles": "Cc1ccccc1N1CCN(CC(=O)NCc2ccc(Cl)cc2)CC1", "inhibition": "-0.26%"}
{"smiles": "COc1ccc(/C(N)=N/OC(=O)Oc2ccccc2)cc1", "inhibition": "-0.74%"}
{"smiles": "O=C(COc1ccc(Br)cc1F)NCC1(N2CCCCC2)CCCCC1", "inhibition": "0.06%"}
{"smiles": "Cc1cccc(N(CC(=O)Nc2ccc(-c3nc4ccc(C)cc4s3)cc2)S(C)(=O)=O)c1", "inhibition": "1.57%"}
{"smiles": "COc1ccc(CN2C(=O)N3Cc4cc(OC)ccc4C3CS2(=O)=O)cc1", "note": "(stereo not drawn)", "inhibition": "-0.73%"}
